Screening data from PubChem.
VHR inh abs: blocks human VHR1 dual specificity phosphatase; recombinant VHR phosphatase, pNPP absorbance; actives 0.52% (n = 290,000); P51452; AID 1654; inhibition, % at 13.3 µM; in the data active = inhibition above about 50%
SARS 3CLpro inh: SARS-CoV 3CLpro protease inhibition. P0C6X7. recombinant SARS-CoV 3CLpro, quenched FRET peptide cleavage. inhibition, % at 6 µM. actives 0.14% (n = 290,000). AID 1706; in the data active = inhibition above about 12%
BJeLR lethal: BJeLR cell viability loss; BJeLR (HRASV12) viability, CellTiter-Glo ATP luminescence, 48 h; inhibition, % (no concentration beside the values); actives 0.17% (n = 300,000); AID 1554; in the data active = inhibition above about 50%
PrPC surface inh: inhibitors of human cell surface prion protein PrPC; TR-FRET read-out; inhibition, % at 13.8 µM; actives 0.43% (n = 370,000); AID 720596; in the data active = inhibition above about 24%; note: 0% = median of the test wells and 100% = reference compound wells
PrPC TRFRET cf: cell surface PrPC inhibition, TR-FRET confirmation | inhibition, % at 13.8 µM | cell surface PrPC level | shares compounds with PrPC surface inh | actives 65% (n = 1,500); in the data active = inhibition above about 25%
LD9 tox: counter-screen for PrPc inhibitors: cytotoxicity in LD9 cells. shares compounds with PrPC surface inh. luminescence viability. inhibition, % at 13.8 µM. actives 29% (n = 1,500). AID 743201; in the data active = inhibition above about 9.5%
* marks the source's active call; other numbers are inactive results; / = no result given. Hits are enriched below; roughly 1.1% of the tested compounds scored in any of these assays.

SMILES | VHR inh abs | SARS 3CLpro inh | BJeLR lethal | PrPC surface inh | PrPC TRFRET cf | LD9 tox
CCOc1ccc(CC(=O)NCc2ccc3c(c2)cc(C)n3C)cc1 | -7 | 10 | -4 | 55* | -2 | -9
COC(=O)[C@]12C[C@H](CC(=O)NCc3cccs3)C(=O)N(Cc3ccc(Cl)cc3Cl)C1=C[C@H](C(C)C)O[C@@H]2C1CC1 | / | / | / | 1 | / | /
CCSCCOC(=O)C1=C(C)N(C)C(=O)NC1c1ccc2c(c1)OCO2 (stereo unspecified) | 9 | 6 | -8 | -3 | / | /
NC(Cc1ccc(F)cc1)c1csc(Nc2ncccn2)n1 (stereo unspecified) | / | / | / | 59* | 55* | 23*
COc1cccc(-c2cc3c(=O)n(-c4ccccc4)c(=S)[nH]c3s2)c1 | -6 | 2 | -2 | 31* | 67* | -1
O=S(=O)(CC1NCCc2ccccc21)NCCc1ccccc1 (stereo unspecified) | / | / | / | -1 | / | /
CC(C)(C)NS(=O)(=O)c1ccc(CCC(=O)Nc2ccc3c(c2)OCO3)cc1 | 15 | 4 | 4 | 12 | / | /
O=C(c1ccccc1)c1c[nH]c(C(=O)NNc2ccccc2)c1 | 18 | -1 | -7 | 27* | 24 | 7
CC1CN(C(=O)CCc2cc(C(C)(C)C)c(O)c(C(C)(C)C)c2)CC(C)O1 (stereo unspecified) | 50 | 0 | 3 | 26* | 29* | 18*
COc1ccccc1NC(=O)N(C)C[C@@H]1OCc2cnnn2CCCC(=O)N([C@@H](C)CO)C[C@H]1C | / | / | / | 12 | / | /
CCCCC1O[C@@H](C)[C@@H]2CN3CCc4c([nH]c5ccccc45)[C@@H]3C[C@@H]2N1C (stereo partly specified) | / | / | / | -15 | / | /
N#CC(C#N)=C(Nc1ccc(F)cc1)SCc1cccc(Br)c1 | -12 | -1 | 37 | 32* | 38* | 32*
N#Cc1c(-c2ccccc2)nc(SCC(=O)Nc2ccccc2F)[nH]c1=O | -14 | 2 | / | 15 | / | /
CCCN1CCN(C(=O)c2ccc(CS(=O)c3ccc(Br)cc3)o2)CC1 (stereo unspecified) | / | / | / | -4 | / | /
COc1ccccc1CNC(=O)C[C@H]1CC[C@@H]2[C@H](COC[C@H](O)CN2Cc2ccc3c(c2)OCO3)O1 | / | / | / | 7 | / | /
CN1Cc2nnn(CC3CCCCC3)c2-c2ccccc2S1(=O)=O | / | / | / | 3 | / | /
CCc1nc(SCC(=O)N2c3ccccc3Sc3ccccc32)c2ccccc2n1 | 25 | -5 | 2 | 46* | 89* | -8
CC(=O)NC(c1ccc(Cl)cc1Cl)c1ccc2cccnc2c1O (stereo unspecified) | 11 | 3 | 46 | 32* | 35* | 31*
CNc1ccccc1C(=O)OC(C)C(=O)Nc1ccc(Cl)cn1 (stereo unspecified) | 19 | 1 | 3 | 25* | 38* | 0
CCOc1ccc2[nH]cc(C(=O)NCc3ccc(F)cc3)c(=O)c2c1 | 17 | 1 | 9 | 27* | 27* | -1
CCc1cc2c(=O)c(-c3cscn3)coc2c(CN(C)C)c1O | 13 | 3 | 3 | 6 | / | /
COc1ccc(CNC(=O)CN2C(=O)C3CCCN3c3ncc(Cl)cc32)cc1 (stereo unspecified) | 19 | -2 | -5 | 26* | -10 | -4
COc1cc(C#Cc2c(-c3cncn3C)n(C)c3ccc(-c4ccc5[nH]ccc5c4)cc23)cc(OC)c1 | / | / | / | 27* | 16 | 14*
Cn1cc(C2NC(=O)c3ccccc3N2)c2ccccc21 (stereo unspecified) | / | / | / | 25* | 20 | -4
O=C1[C@H]2[C@@H](c3ccccc3)N[C@]3(CCCN(Cc4ccc(Cl)cc4)C3=O)[C@H]2C(=O)N1Cc1ccccc1 | / | / | / | 27* | 3 | -10
SMILES | VHR inh abs | SARS 3CLpro inh | BJeLR lethal | PrPC surface inh | PrPC TRFRET cf | LD9 tox
Cc1cccc(C)c1NC(=O)CN(C)C(=O)CN1C(=O)NC(C)(C)C1=O | / | / | / | -6 | / | /
CCC(=O)N1N=C(c2ccccc2)CC1c1ccccc1 (stereo unspecified) | 6 | 5 | -15 | 2 | / | /
CCCn1c(CN2CCN(C(=O)c3ccco3)CC2)nc2cc(S(=O)(=O)N(C)C)ccc21 | / | / | / | -3 | / | /
COc1ccc(OC)c(S(=O)(=O)NC(=O)C2(C)CCN2C(=O)CC2CCCC2)c1 (stereo unspecified) | / | / | / | -6 | / | /
Cc1ccc(-c2cc(C(=O)NN=Cc3cccc4ccccc34)[nH]n2)cc1C | / | / | / | 7 | / | /
CCN(CC)c1ccc(Nc2nc(N3CCOCC3)c3ccccc3n2)cc1 | 19 | -1 | 12 | 20 | / | /
CC(=O)N1c2ccccc2C(C)=NCC1C(=O)NC1CCCCC1 (stereo unspecified) | / | / | / | 7 | / | /
O=C(N/N=C/c1ccc(O)cc1)c1ccc(COc2cc(Cl)ccc2Cl)o1 | 9 | 5 | -14 | 27* | 30* | -1
Cc1ccc(C(=O)Nc2cccc(C(=O)NCc3ccccc3)c2)cc1 | 8 | -5 | -8 | 37* | 24 | 6
COc1ccc(C(=O)Oc2ccc(F)cc2C(=O)/C=C/c2ccc(OC)c(OC)c2)cc1 | -11 | 2 | -4 | -9 | / | /
COc1ccc(C(=O)NNC(=O)C(Cc2ccc(O)cc2)NC(=O)c2ccccc2NC(=O)c2ccc(OC)cc2)cc1 (stereo unspecified) | 10 | -2 | -8 | 119* | 2 | -4
COc1ccc2c(c1)C(=O)N1[C@H]3c4cc(C)ccc4OC[C@@H]3[C@H](c3ccccc3)[C@]1(C)C(=O)N2 | / | / | / | 34* | 23 | -6
CCN(CC)c1ccc(C=Nc2cccc(S(=O)(=O)N3CCOCC3)c2)c(O)c1 | / | / | / | -8 | / | /
Cc1cc2cc(CNC(=O)c3ccc4c(c3)OCO4)ccc2n1C | -9 | -2 | 13 | 53* | 10 | -1
O=c1cc(CNc2cc(C(F)(F)F)cc(C(F)(F)F)c2)nc2sccn12 | 10 | 12 | -7 | 29* | 20 | -7
OC(COc1cccc2ccccc12)CN1CCN(c2ccccc2)CC1 (stereo unspecified) | 24 | -3 | -4 | 4 | / | /
CS(=O)(=O)c1ccc(S(=O)(=O)N2CCN(C(=O)C(O)c3ccccc3)CC2)cc1 (stereo unspecified) | / | / | / | 4 | / | /
Cc1sc2nc(SCC(=O)c3ccc(O)c(O)c3)n(C)c(=O)c2c1C | / | / | / | 7 | / | /
CC1(C(=O)N2CCC(CO)(Cc3cccc(C(F)(F)F)c3)CC2)CC1 | -2 | 1 | -6 | -2 | / | /
COC(=O)[C@]12C[C@H](CC(=O)N3CCCC3)C(=O)N(CCC3=CCCCC3)C1=C[C@H](C(C)C)O[C@@H]2C1CC1 | / | / | / | 28* | 31* | -3
CN1C(=O)c2cc(NS(=O)(=O)c3ccc(F)cc3)ccc2OC[C@H]2O[C@@H](CC(=O)NCC(F)(F)F)CC[C@@H]21 | / | / | / | 4 | / | /
COC(=O)[C@]12C[C@H](CC(=O)N3CCCCC3)C(=O)N(CCC3=CCCCC3)C1=C[C@H](C(C)C)O[C@@H]2C1CC1 | / | / | / | 29* | 32* | -2
CCOC(=O)c1cc(OC(C)=O)c2ccc(OC)c(OC)c2c1 | / | / | / | -3 | / | /
CCCC(=O)NC(c1ccc(Cl)cc1)c1ccc2cccnc2c1O (stereo unspecified) | 5 | 3 | 9 | 18 | / | /
O=C1N(c2ccccc2)C[C@@H]2C[C@@H](c3cc4ccccc4o3)N3CCC[C@@]123 | 20 | 2 | 51* | 40* | 54* | 25*
Cc1cccc(Nc2nc(NCc3ccco3)c3ccccc3n2)c1 | -6 | 2 | 14 | 30* | 31* | 29*
CC(=O)Oc1ccc(C(=O)Nc2cccc(C(=O)c3ccc(C)c(C)c3)c2)cc1 | / | / | -8 | 35* | 14 | 6
